Source: the supplement of paper PMC10849652
The full data set covers some 7,900 targets. This sample favours those with a hit. About 0.6% of all pairs of compound and target were hits.

How the values were obtained:
Test in all cases: log2 fold change, soluble protein after heating vs DMSO (PISA); higher = thermal stabilisation; K562 cells, 10 uM, 30 min; active = over 0.2 and 3.5 SD of the protein, either way, in both replicates (recomputed)
alisertib = compound: COc1cc(Nc2ncc3c(n2)-c2ccc(Cl)cc2C(c2c(F)cccc2OC)=NC3)ccc1C(=O)O [alisertib]
Summary of the method: (§1)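 Soluble protein was quantified by TMTpro 16plex LC-MS/MS after channel sums were equalised. It was obtained as the supernatant after 21,000xg for 90 min from pooled aliquots of K562 cells (2×10^6 cells/mL, 10 μM compound, 30 min) heated for 3 min across 48°C-58°C and extracted in PBS with 0.5% NP-40 at 4°C. Thermal stability values are relative to control samples and come from duplicates. They are given as log2 fold changes.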

gefitinib = compound: COc1cc2ncnc(Nc3ccc(F)c(Cl)c3)c2cc1OCCCN1CCOCC1 [gefitinib]
Summary of the method: as §1

[1] = compound: COc1cccc2cc(-c3nc([C@H]4CC[C@H](C(=O)O)CC4)n4ncnc(N)c34)[nH]c12
Summary of the method: as §1

[2] = compound: COC1=CC=C(C=C1)CN2C=CC3=C2C=C(C=C3)C(=O)NO
Summary of the method: as §1

filanesib = compound: CON(C)C(=O)N1N=C(c2cc(F)ccc2F)S[C@@]1(CCCN)c1ccccc1 [filanesib]
Summary of the method: as §1

zotarolimus = compound: CO[C@H]1C[C@@H]2CC[C@@H](C)[C@@](O)(O2)C(=O)C(=O)N2CCCC[C@H]2C(=O)O[C@H]([C@H](C)C[C@@H]2CC[C@H](n3cnnn3)[C@H](OC)C2)CC(=O)[C@H](C)/C=C(\C)[C@@H](O)[C@@H](OC)C(=O)[C@H](C)C[C@H](C)/C=C/C=C/C=C/1C [zotarolimus]
Summary of the method: as §1

[3] = compound: COc1cc2nc(-c3cc(F)ccc3O)nc(N[C@@H]3CNC[C@H]3C(C)(C)O)c2cc1OC
Summary of the method: as §1

lapatinib = compound: CS(=O)(=O)CCNCc1ccc(-c2ccc3ncnc(Nc4ccc(OCc5cccc(F)c5)c(Cl)c4)c3c2)o1 [lapatinib]
Summary of the method: as §1

pictilisib = compound: CS(=O)(=O)N1CCN(Cc2cc3nc(-c4cccc5[nH]ncc45)nc(N4CCOCC4)c3s2)CC1 [pictilisib]
Summary of the method: as §1

[4] = compound: CS(=O)(=O)c1ccc(-c2cnc(N)c(C(=O)Nc3ccccc3)n2)cc1
Summary of the method: as §1

crizotinib = compound: C[C@@H](Oc1cc(-c2cnn(C3CCNCC3)c2)cnc1N)c1c(Cl)ccc(F)c1Cl [crizotinib]
Summary of the method: as §1

[5] = compound: C[C@H](C1=CC=C(C=C1)C(=O)NC2=C3C=CNC3=NC=C2)N
Summary of the method: as §1

gandotinib = compound: Cc1cc(Nc2cc(CN3CCOCC3)c3nc(C)c(Cc4ccc(Cl)cc4F)n3n2)n[nH]1 [gandotinib]
Summary of the method: as §1

doramapimod = compound: Cc1ccc(-n2nc(C(C)(C)C)cc2NC(=O)Nc2ccc(OCCN3CCOCC3)c3ccccc23)cc1 [doramapimod]
Summary of the method: as §1

ispinesib = compound: Cc1ccc(C(=O)N(CCCN)[C@@H](c2nc3cc(Cl)ccc3c(=O)n2Cc2ccccc2)C(C)C)cc1 [ispinesib]
Summary of the method: as §1

idasanutlin = compound: COc1cc(C(=O)O)ccc1NC(=O)[C@@H]1N[C@@H](CC(C)(C)C)[C@](C#N)(c2ccc(Cl)cc2F)[C@H]1c1cccc(Cl)c1F [idasanutlin]
Summary of the method: as §1

[6] = compound: C[C@@H]1COCCN1C2=NC(=NC(=C2)C3(CC3)S(=O)(=O)C)C4=C5C=CNC5=CC=C4
Summary of the method: as §1

duvelisib = compound: C[C@H](Nc1ncnc2nc[nH]c12)c1cc2cccc(Cl)c2c(=O)n1-c1ccccc1 [duvelisib]
Summary of the method: as §1

tozasertib = compound: Cc1cc(Nc2cc(N3CCN(C)CC3)nc(Sc3ccc(NC(=O)C4CC4)cc3)n2)n[nH]1 [tozasertib]
Summary of the method: as §1

[7] = compound: Cc1cc(SCc2sc(-c3ccc(C(F)(F)F)cc3)nc2C)ccc1OCC(=O)O
Summary of the method: as §1

Measured: log2 fold change

HBZ, A0A494C057
inactive: alisertib 1.67 | gefitinib 0.151 | [1] 0.009

FMR1 (UniProt Q06787)
inactive: [2] -0.3 | filanesib 0.219 | zotarolimus 0.005 | alisertib -0.023 | [3] 0.286 | [1] 0.322 | lapatinib -0.027 | pictilisib 0.036 | [4] -0.067 | crizotinib 0.151 | [5] 0.199 | gandotinib 0.045 | doramapimod -0.065 | ispinesib -0.022

HDAC7 isoform 5 (UniProt Q8WUI4)
Sequence of UniProt Q8WUI4 (Q8WUI4 whole entry, looked up): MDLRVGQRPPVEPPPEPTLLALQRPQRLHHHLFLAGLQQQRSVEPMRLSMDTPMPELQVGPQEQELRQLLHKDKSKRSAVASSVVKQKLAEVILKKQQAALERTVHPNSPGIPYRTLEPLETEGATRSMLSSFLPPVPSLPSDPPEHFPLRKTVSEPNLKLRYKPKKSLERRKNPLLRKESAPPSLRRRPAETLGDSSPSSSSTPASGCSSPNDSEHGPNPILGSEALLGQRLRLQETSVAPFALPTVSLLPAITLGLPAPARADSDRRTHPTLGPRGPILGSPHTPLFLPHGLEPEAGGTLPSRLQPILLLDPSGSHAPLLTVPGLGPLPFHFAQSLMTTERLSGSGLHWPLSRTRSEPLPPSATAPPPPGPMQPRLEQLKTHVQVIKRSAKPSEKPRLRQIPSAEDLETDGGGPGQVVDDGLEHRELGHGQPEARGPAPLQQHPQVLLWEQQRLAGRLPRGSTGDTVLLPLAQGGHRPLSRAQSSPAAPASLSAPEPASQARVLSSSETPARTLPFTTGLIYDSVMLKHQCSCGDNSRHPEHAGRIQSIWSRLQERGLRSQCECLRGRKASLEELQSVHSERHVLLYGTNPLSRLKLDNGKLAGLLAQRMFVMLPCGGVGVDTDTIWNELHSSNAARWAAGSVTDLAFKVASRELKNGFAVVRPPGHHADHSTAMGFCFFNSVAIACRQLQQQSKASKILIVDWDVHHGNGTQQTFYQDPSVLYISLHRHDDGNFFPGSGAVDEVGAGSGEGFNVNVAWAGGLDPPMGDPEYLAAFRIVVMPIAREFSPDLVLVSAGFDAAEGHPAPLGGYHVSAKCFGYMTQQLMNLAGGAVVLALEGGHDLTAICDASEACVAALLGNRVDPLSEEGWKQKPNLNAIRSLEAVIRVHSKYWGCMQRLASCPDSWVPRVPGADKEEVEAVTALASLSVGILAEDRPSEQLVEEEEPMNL
inactive: filanesib 0.121 | zotarolimus 0.054 | idasanutlin 0.024 | alisertib -0.075 | [3] 0.075 | gefitinib -0.015 | [1] 0.046 | lapatinib 0.071 | pictilisib -0.004 | [4] -0.027 | crizotinib -0.013 | [6] 0.016 | duvelisib 0.008 | gandotinib 0.011 | tozasertib -0.03 | [7] 0.028 | doramapimod -0.018 | ispinesib 0.185
active: [5] -0.281

IFNGR1 (UniProt P15260)
inactive: filanesib 0.091 | zotarolimus -0.067 | idasanutlin 0.105 | alisertib -0.09 | [3] 0.207 | gefitinib 0.097 | [1] 0.143 | lapatinib -0.058 | pictilisib -0.085 | [4] 0.135 | [6] -0.1 | [5] 0.068 | duvelisib -0.059 | gandotinib -0.053 | tozasertib -0.19 | [7] -0.162 | ispinesib -0.041

GSTT1 (UniProt P30711)
inactive: [2] 0.014 | zotarolimus 0.07 | idasanutlin 0 | alisertib -0.118 | [3] -0.015 | gefitinib 0.023 | [1] 0.029 | lapatinib 0.003 | pictilisib 0.027 | [6] 0.19 | [5] 0.002 | duvelisib 0.1 | gandotinib 0.19 | tozasertib 0.017 | [7] -0.061 | doramapimod -0.003 | ispinesib 0.026
active: crizotinib 0.332

GPS2 (UniProt Q13227)
active: ispinesib 0.31
inactive: [2] -0.108 | filanesib 0.018 | alisertib -0.067 | [3] 0.135 | gefitinib 0.008 | [1] 0.152 | lapatinib -0.044 | [4] -0.114 | crizotinib 0.019 | [6] 0.208 | tozasertib -0.221 | doramapimod 0.047

HEATR3 (UniProt Q7Z4Q2)
inactive: [2] 0.027 | filanesib 0.007 | zotarolimus -0.004 | alisertib 0.099 | [3] -0.083 | gefitinib 0.072 | [1] 0.046 | lapatinib 0.004 | pictilisib -0.134 | [4] -0.001 | crizotinib -0.171 | [6] 0.094 | [5] 0.123 | duvelisib 0.078 | gandotinib -0.377 | tozasertib 0.065 | [7] 0.146 | doramapimod 0.011 | ispinesib -0.006

HAUS4 (UniProt Q9H6D7)
Sequence of UniProt Q9H6D7 (Q9H6D7 whole entry, looked up): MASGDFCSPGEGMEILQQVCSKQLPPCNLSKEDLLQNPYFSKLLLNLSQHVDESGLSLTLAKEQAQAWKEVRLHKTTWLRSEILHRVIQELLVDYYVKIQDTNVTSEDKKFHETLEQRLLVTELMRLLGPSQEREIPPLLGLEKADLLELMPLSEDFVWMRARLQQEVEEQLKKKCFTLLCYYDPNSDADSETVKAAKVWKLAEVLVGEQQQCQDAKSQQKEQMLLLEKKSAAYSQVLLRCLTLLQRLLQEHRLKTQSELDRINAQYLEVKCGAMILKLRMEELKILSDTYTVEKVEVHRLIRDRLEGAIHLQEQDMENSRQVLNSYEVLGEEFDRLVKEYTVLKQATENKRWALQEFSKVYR
inactive: filanesib 0.245 | zotarolimus 0.05 | idasanutlin 0.126 | alisertib -0.103 | [3] 0.024 | gefitinib -0.086 | [1] 0.323 | lapatinib -0.038 | pictilisib -0.162 | [4] 0.068 | [6] 0.024 | [5] 0.139 | duvelisib -0.303 | gandotinib 0.015 | tozasertib 0.041 | [7] -0.195 | ispinesib -0.259

ICMT (UniProt O60725)
inactive: [2] -0.083 | filanesib -0.189 | idasanutlin -0.029 | alisertib -0.046 | [3] -0.112 | gefitinib 0.154 | [1] 0.085 | lapatinib 0.206 | [4] 0.099 | crizotinib 0.074 | [6] 0.331 | duvelisib 0.078 | tozasertib -0.518 | [7] -0.107 | doramapimod 0.01 | ispinesib -0.42

GID4 (UniProt Q8IVV7)
Sequence of UniProt Q8IVV7 (Q8IVV7 whole entry, looked up): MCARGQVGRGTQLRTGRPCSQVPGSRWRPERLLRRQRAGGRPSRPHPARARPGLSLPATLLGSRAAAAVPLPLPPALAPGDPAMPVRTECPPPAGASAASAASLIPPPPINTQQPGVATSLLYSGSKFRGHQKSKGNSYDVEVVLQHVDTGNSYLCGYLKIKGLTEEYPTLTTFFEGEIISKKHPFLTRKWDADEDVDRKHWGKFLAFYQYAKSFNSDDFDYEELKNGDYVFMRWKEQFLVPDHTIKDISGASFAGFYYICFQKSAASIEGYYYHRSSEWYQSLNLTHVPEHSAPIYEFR
inactive: filanesib -0.089 | zotarolimus 0.013 | idasanutlin -0.023 | alisertib -0.074 | [3] 0.097 | gefitinib -0.067 | [1] 0.01 | lapatinib -0.14 | pictilisib 0.024 | [4] 0 | [6] 0.054 | [5] -0.006 | duvelisib 0.009 | gandotinib 0.034 | tozasertib 0.052 | [7] 0.032 | ispinesib 0.044

GBE1 (UniProt Q04446)
Sequence of UniProt Q04446 (Q04446 whole entry, looked up): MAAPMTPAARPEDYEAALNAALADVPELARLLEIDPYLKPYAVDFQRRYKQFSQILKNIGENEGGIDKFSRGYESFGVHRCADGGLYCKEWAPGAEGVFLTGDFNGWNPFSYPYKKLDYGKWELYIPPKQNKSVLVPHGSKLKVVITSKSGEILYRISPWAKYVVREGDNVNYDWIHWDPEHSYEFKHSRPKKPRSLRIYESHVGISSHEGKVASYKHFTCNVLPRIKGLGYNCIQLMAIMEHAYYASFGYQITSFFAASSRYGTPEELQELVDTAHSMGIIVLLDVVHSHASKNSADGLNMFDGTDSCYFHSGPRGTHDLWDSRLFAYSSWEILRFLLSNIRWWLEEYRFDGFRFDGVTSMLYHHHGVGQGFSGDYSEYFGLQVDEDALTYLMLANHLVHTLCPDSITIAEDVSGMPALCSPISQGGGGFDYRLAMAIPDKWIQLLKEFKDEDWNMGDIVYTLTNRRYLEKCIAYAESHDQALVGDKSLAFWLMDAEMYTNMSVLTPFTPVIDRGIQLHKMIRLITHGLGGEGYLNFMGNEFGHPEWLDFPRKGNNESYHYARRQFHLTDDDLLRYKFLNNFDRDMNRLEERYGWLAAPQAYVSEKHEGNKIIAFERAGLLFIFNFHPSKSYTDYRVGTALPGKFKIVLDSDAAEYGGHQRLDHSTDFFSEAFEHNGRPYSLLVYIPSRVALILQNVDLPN
inactive: [2] 0.048 | zotarolimus 0.045 | idasanutlin 0.002 | alisertib 0.019 | [3] -0.168 | [1] -0.102 | lapatinib -0.022 | [6] -0.054 | [5] 0.193 | duvelisib -0.026 | tozasertib -0.001 | [7] 0.094 | doramapimod -0.02 | ispinesib -0.286
active: crizotinib -0.565

FBXO9 (UniProt Q9UK97)
Sequence of UniProt Q9UK97 (Q9UK97 whole entry, looked up): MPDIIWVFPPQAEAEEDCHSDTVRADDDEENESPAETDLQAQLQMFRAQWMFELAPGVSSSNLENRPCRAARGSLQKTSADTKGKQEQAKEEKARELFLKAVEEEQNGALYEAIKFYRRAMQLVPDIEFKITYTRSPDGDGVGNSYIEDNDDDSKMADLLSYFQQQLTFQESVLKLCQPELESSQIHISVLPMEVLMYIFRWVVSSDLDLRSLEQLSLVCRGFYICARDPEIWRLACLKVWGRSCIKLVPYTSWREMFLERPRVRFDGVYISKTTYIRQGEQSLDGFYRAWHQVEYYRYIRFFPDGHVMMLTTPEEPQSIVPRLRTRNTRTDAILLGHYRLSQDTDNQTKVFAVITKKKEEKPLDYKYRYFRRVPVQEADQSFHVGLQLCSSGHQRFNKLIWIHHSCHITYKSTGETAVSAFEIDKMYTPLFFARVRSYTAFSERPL
active: alisertib 0.466
inactive: [2] 0.124 | zotarolimus -0.027 | [3] -0.169 | gefitinib 0.007 | [1] 0.077 | lapatinib 0.012 | pictilisib 0.036 | crizotinib 0.028 | [5] -0.046 | duvelisib -0.03 | gandotinib -0.151 | tozasertib -0.071 | [7] 0.079 | doramapimod -0.081 | ispinesib -0.057

H3-3A (UniProt P84243)
inactive: filanesib -0.187 | zotarolimus 0.009 | alisertib 0.098 | [3] 0.179 | gefitinib 0.035 | [1] -0.062 | lapatinib -0.042 | [4] 0.082 | [5] 0.038 | duvelisib -0.184 | tozasertib -0.066 | [7] 0.106

HSPA2 (UniProt P54652)
Sequence of UniProt P54652 (P54652 whole entry, looked up): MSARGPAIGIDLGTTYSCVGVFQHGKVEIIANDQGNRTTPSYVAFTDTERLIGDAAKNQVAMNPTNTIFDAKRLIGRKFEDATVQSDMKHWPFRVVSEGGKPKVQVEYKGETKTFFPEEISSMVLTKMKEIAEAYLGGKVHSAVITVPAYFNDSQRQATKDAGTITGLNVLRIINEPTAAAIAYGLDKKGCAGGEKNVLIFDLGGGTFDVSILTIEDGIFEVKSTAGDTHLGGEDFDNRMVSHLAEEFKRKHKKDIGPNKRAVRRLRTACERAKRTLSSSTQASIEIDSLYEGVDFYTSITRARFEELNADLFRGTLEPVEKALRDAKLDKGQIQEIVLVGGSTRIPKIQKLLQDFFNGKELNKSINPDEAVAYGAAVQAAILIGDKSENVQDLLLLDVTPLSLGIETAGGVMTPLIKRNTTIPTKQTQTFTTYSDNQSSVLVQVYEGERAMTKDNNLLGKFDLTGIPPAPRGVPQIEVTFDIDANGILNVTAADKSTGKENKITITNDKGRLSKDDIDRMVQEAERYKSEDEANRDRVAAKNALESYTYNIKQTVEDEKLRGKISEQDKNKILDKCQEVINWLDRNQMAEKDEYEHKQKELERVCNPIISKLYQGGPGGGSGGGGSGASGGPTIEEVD
inactive: [2] -0.103 | filanesib 0.026 | idasanutlin 0.032 | alisertib -0.077 | gefitinib 0.005 | [1] 0.076 | [4] 0.011 | crizotinib 0.123 | doramapimod -0.003 | ispinesib -0.025

IDH3A isoform 2 (UniProt P50213)
Sequence of UniProt P50213 (P50213 whole entry, looked up): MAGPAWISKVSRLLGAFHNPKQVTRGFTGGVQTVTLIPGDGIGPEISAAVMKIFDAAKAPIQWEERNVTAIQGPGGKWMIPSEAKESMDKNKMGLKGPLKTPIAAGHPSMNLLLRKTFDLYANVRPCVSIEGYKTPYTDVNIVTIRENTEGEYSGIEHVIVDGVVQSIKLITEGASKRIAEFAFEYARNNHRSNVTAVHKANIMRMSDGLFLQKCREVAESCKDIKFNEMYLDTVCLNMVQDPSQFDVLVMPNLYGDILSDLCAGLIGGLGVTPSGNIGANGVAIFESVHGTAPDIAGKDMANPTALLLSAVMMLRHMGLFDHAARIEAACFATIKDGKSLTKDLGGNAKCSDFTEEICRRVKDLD
inactive: [2] 0.32 | zotarolimus -0.056 | idasanutlin -0.246 | gefitinib 0.029 | crizotinib -0.206 | [5] -0.016 | tozasertib -0.141 | doramapimod 0.051

GINS2 (UniProt Q9Y248)
inactive: [2] 0.057 | filanesib -0.021 | zotarolimus 0.29 | alisertib -0.069 | [3] 0.025 | gefitinib 0.035 | [1] -0.089 | lapatinib -0.026 | pictilisib -0.119 | [4] -0.066 | crizotinib -0.036 | [6] -0.046 | [5] -0.15 | duvelisib 0.164 | gandotinib 0.004 | tozasertib 0.145 | [7] 0.247 | doramapimod 0.026 | ispinesib 0.167

GSE1 (UniProt Q14687)
Sequence of UniProt Q14687 (Q14687 whole entry, looked up): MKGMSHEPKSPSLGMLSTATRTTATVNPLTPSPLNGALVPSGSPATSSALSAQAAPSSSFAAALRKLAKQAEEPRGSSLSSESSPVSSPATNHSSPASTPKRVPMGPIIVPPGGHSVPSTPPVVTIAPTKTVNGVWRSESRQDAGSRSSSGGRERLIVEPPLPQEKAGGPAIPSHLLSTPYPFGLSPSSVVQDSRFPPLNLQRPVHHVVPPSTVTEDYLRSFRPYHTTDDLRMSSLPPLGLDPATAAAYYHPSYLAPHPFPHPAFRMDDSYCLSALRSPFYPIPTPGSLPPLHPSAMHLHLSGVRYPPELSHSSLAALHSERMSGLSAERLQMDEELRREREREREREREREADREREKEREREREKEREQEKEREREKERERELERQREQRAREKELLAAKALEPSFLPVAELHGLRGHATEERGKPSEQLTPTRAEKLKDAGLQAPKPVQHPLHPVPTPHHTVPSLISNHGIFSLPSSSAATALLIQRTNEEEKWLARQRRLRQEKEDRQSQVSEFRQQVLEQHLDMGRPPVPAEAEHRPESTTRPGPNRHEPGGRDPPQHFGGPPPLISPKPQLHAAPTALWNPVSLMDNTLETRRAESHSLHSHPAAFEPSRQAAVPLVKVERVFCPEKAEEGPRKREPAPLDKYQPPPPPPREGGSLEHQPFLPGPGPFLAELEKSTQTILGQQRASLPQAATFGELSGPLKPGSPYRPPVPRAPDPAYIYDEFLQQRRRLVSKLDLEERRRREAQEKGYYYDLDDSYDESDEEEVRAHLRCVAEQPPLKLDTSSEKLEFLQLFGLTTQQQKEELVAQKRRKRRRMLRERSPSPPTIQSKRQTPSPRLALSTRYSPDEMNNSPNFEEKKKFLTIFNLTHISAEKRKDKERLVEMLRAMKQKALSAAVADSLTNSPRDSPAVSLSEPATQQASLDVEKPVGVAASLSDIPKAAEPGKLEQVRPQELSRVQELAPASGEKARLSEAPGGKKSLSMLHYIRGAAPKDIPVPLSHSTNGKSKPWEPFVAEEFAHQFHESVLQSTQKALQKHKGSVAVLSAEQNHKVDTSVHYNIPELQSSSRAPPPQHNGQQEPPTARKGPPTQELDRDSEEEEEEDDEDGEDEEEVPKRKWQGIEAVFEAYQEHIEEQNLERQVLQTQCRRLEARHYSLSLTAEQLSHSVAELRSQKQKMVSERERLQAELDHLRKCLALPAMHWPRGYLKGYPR
inactive: zotarolimus -0.063 | gefitinib 0.224 | [5] 0.008 | duvelisib 0.033 | [7] -0.046 | ispinesib -0.066

GPD1 (UniProt P21695)
inactive: filanesib -0.083 | zotarolimus 0.022 | idasanutlin -0.289 | alisertib 0.077 | [3] -0.051 | gefitinib 0.368 | [1] 0.111 | lapatinib 0.015 | pictilisib 0.203 | [4] -0.036 | [6] 0.034 | [5] -0.482 | duvelisib 0.124 | gandotinib 0.094 | tozasertib -0.072 | [7] -0.034 | ispinesib 0.046
